# Test results from PubChem BioAssay (EPA / NIEHS).
# Results filed as inconclusive are left out. Calls of active or inactive are those of the source. Rule for the calls, unless noted: active = hit-call score of the fitted dose curve at least 0.9, where 1 is the maximum; inactive = score below 0.9.
# How the values were obtained:
# DIO1 (gene 1733) = assay: CCTE_GLTED_hDIO1: CCTE's human Deiodinase 1 (DIO1) Inhibition Assay, Great Lakes Toxicology and Ecology Division (GLTED) Lab (AID 2283987; active = hit-call score of the fitted dose curve at least 0.9, where 1 is the maximum;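 note: isolated human DIO1 enzyme in a cell-free setup rather than cells; enzyme activity read as free iodide liberated from substrate via Sandell-Kolthoff colorimetry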)
# Summary of the method: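 Inhibition of human deiodinase 1 is scored as reduced iodide liberation after a 3 h enzyme–chemical incubation, detected colorimetrically by the Sandell-Kolthoff reaction against DMSO controls.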
# [1] = CCTE_Harrill_HTTr_Viability_MCF7: CCTE's 6-hour Cell Viability Assessment for the High-Throughput Transcriptomics (HTTr) Platform, in MCF-7 cells cultured in DMEM + 10% fetal bovine serum, Harrill Lab (AID 2284010)
# Summary of the method: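 Cells were dosed with chemicals in an eight-point dilution series, imaged 6 hours later for propidium iodide uptake, and the endpoint was analyzed by bidirectional fitting against DMSO as negative control.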
# [2] = CCTE_Harrill_HTTr_Apoptosis_MCF7: CCTE's 6-hour Apoptosis Assessment for the High-Throughput Transcriptomics (HTTr) Platform, in MCF-7 cells cultured in DMEM + 10% fetal bovine serum, Harrill Lab (AID 2284011)
# Summary of the method: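 MCF-7 (DMEM + 10% FBS), 384-well; 8-pt dilution series, 6 h chemical exposure; caspase-3/7 activation via CellEvent Caspase 3/7 Green, HCI; bidirectional fit vs DMSO.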
# [3] = CCTE_Harrill_HTTr_CellCount_MCF7: CCTE's Cell Proliferation Assessment for the High-Throughput Transcriptomics (HTTr) Platform, Harrill Lab (AID 2284012; active = hit-call score of the fitted dose curve at least 0.9, where 1 is the maximum;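 note: count of Hoechst-stained nuclei per well by high-content imaging in MCF-7 cells; cells exposed to compound for six hours; intended direction is loss of nuclei count meaning fewer cells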)
# Summary of the method: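 Chemicals in eight-point dilution series are added to MCF-7 cells for six hours, nuclei are stained with Hoechst and imaged, and per-well nuclei counts are fitted in both directions relative to DMSO controls.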
# [4] = target: Nucleoli Translocation, AR (gene 367) (UniProt P10275); assay: UPITT_HCI_U2OS_AR_TIF2_Nucleoli_Agonist: University of Pittsburgh U2OS Androgen Receptor-Transcriptional Intermediary Factor 2 (AR-TIF2) Agonism High Content Imaging Assay for Nucleoli Translocation (AID 2283998; active = hit-call score of the fitted dose curve at least 0.9, where 1 is the maximum)
# Chain of Nucleoli Translocation, AR (gene 367) (P10275 whole entry, looked up): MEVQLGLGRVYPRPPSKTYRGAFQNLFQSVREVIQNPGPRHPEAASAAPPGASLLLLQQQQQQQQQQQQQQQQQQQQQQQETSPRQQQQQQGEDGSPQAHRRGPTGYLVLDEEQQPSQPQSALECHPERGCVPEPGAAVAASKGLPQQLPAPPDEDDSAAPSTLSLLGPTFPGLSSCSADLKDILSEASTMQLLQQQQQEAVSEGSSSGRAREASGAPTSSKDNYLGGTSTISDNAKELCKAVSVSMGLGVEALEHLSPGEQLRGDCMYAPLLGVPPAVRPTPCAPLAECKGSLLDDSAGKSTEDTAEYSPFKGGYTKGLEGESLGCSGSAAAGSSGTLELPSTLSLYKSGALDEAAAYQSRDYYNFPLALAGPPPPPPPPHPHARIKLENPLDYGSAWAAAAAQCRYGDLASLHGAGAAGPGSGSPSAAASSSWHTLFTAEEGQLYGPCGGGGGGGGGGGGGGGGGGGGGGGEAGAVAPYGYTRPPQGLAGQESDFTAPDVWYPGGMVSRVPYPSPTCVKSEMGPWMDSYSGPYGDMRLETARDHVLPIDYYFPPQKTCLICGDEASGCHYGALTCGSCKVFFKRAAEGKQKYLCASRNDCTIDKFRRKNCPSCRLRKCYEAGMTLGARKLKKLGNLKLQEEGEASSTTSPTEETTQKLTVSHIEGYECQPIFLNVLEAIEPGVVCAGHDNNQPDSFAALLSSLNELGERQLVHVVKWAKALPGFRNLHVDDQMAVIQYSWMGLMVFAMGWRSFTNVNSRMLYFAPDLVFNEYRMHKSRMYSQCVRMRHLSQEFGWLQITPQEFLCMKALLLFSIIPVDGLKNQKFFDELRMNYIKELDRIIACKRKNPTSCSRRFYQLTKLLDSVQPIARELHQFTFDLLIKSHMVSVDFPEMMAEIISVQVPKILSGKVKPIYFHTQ
# Summary of the method: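 Readout is red (AR-RFP) fluorescence localized to nucleoli, measured by high-content imaging and analysed for increase relative to DMSO. Compound series spanned 0.195 to 50 uM final in 0.5% DMSO.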
# [5] = target: Ratio of Nucleoli Translocation and Cytoplasm, AR (gene 367) (UniProt P10275); assay: UPITT_HCI_U2OS_AR_TIF2_Nucleoli_Cytoplasm_Ratio_Agonist: University of Pittsburgh U2OS Androgen Receptor-Transcriptional Intermediary Factor 2 (AR-TIF2) Agonism High Content Imaging Assay for Ratio of Nucleoli Translocation and Cytoplasm (AID 2284000; active = hit-call score of the fitted dose curve at least 0.9, where 1 is the maximum;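 note: hits raise the red nucleolar to cytoplasm ratio above vehicle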)
# Chain of Ratio of Nucleoli Translocation and Cytoplasm, AR (gene 367) (P10275 whole entry, looked up, the tested form may be a part): as the sequence (P10275 whole entry, looked up) above
# Summary of the method: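 Read-out first: nucleolar-to-cytoplasm ratio of red (AR-RFP) signal, quantified by high-content imaging in U2OS cells co-expressing TIF2-GFP. Activity is scored as signal increase over DMSO. Single-point screening used 20 uM final (0.2% DMSO).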
# [6] = target: Retinoic acid receptor RXR-alpha (Homo sapiens) (UniProt P19793); assay: TOX21_TR_RXR_BLA_Agonist_Followup_ratio: Tox21 Thyroid Hormone Receptor beta Retinoid X Receptor alpha (RXRa) Agonism Beta-lactamase (BLA) Follow-Up Assay, Ratio (AID 2283968; active = hit-call score of the fitted dose curve at least 0.9, where 1 is the maximum)
# Chain of Retinoic acid receptor RXR-alpha (Homo sapiens) (P19793 whole entry, looked up): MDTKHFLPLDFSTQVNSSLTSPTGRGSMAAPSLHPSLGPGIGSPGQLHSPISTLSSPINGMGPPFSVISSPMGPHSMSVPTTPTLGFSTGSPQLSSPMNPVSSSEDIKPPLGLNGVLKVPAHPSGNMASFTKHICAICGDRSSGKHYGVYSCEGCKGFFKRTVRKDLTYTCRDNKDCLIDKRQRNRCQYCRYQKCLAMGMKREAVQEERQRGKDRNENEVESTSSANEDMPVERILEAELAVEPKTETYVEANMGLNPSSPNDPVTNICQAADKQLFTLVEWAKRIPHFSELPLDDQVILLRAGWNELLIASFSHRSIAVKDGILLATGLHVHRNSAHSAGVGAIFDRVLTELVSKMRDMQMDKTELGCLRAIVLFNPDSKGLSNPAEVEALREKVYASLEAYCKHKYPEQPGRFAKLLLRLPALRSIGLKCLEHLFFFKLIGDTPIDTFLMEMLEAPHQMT
# Summary of the method: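 HEK293T RXRa-bla, qHTS; cpd 11-pt conc. in triplicate, 16 h 37C/5% CO2; CCF4-AM 2 h RT; ratio 460:530 nm; agonist direction vs DMSO; 9-cis retinoic acid as positive control.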
# [7] = TOX21_TR_RXR_BLA_Agonist_Followup_viability: Viability Assessment in the Tox21 Thyroid Hormone Receptor beta Retinoid X Receptor alpha (RXRa) Agonism Beta-lactamase (BLA) Follow-Up Assay (AID 2283970; active = hit-call score of the fitted dose curve at least 0.9, where 1 is the maximum)
# Summary of the method: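 Cells: HEK293T RXRa-UAS-bla, 2,500/well; medium phenol red-free DMEM + 2% charcoal-stripped FBS; 16h, 37C/5% CO2; qHTS concentration series. Read: CellTiter-Glo luminescence (ATP); bidirectional fit, DMSO = baseline.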
# [8] = target: Retinoic acid receptor RXR-alpha (Homo sapiens) (UniProt P19793); assay: TOX21_TR_RXR_BLA_Antagonist_Followup_ratio: Tox21 Thyroid Hormone Receptor beta Retinoid X Receptor alpha (RXRa) Antagonism Beta-lactamase (BLA) Follow-Up Assay, Ratio (AID 2283972; active = hit-call score of the fitted dose curve at least 0.9, where 1 is the maximum)
# Summary of the method: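 HEK293T RXRa-bla, 2% charcoal-stripped FBS medium, 16 h compound exposure at 37C, qHTS 11 conc x3. CCF4 FRET ratio ch2/ch1 (460:530), DMSO = baseline, loss-of-signal fit.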
# [9] = TOX21_TR_RXR_BLA_Antagonist_Followup_viability: Viability Assessment in the Tox21 Thyroid Hormone Receptor beta Retinoid X Receptor alpha (RXRa) Antagonism Beta-lactamase (BLA) Follow-Up Assay (AID 2283979; active = hit-call score of the fitted dose curve at least 0.9, where 1 is the maximum)
# Summary of the method: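 Follow-up compounds (11 concentrations, triplicate) were incubated 16 h at 37C/5% CO2 with HEK293T RXRa-bla cells seeded at 2,500/well in charcoal-stripped-serum medium. ATP content by CellTiter-Glo luminescence gave viability; curves fitted in both directions against DMSO.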
# [10] = CCTE_Shafer_MEA_acute_spike_number: CCTE's Neural Acute Assay for Total Number of Spikes, Shafer Lab (AID 2284008);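 for AC50: curve fitted for decrease in spike count so AC50 reflects inhibitors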
# Summary of the method: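 Read-out is the total spike count over 40 min, expressed as percent change from each well's own pre-treatment baseline and fitted in the loss direction against DMSO. Rat cortical neurons were exposed at 0.03-40 uM on DIV 13 or 15.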
# [11] = CCTE_Shafer_MEA_acute_firing_rate_mean: CCTE's Neural Acute Assay for Mean Firing Rate, Shafer Lab (AID 2284009);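 note: analyzed for loss of signal so actives lower firing rate relative to DMSO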
# Summary of the method: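 Percent change in well-mean firing rate was derived from extracellular spikes detected at 8x rms noise (300-5000 Hz band-pass) before and after a 40-min compound exposure. Cultures were primary rat cortical neurons, tested at 0.03-40 uM.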
# [12] = CCTE_Shafer_MEA_acute_burst_number: CCTE's Neural Acute Assay for Single-Electrode Bursts, Shafer Lab (AID 2284013)
# Summary of the method: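 Spontaneous network activity of primary rat cortical neurons was recorded extracellularly on microelectrode arrays at 37 C, with 40-min periods before and during exposure to 0.03-40 uM compound on DIV 13 or 15.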
# [13] = CCTE_Shafer_MEA_acute_burst_duration_mean: CCTE's Neural Acute Assay for Mean Burst Duration, Shafer Lab (AID 2284014);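 note: hits are decreases in mean burst duration relative to DMSO controls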
# Summary of the method: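 Read-out is the per-well percent change in mean burst duration (first to last spike within a single-electrode burst) between 40-min recordings before and after compound. Cultures were primary rat cortical neurons on MEAs, dosed at 0.03-40 uM on DIV 13 or 15.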
# [14] = CCTE_Shafer_MEA_acute_interburst_interval_mean: CCTE's Neural Acute Assay for Mean Interburst Interval, Shafer Lab (AID 2284016);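 note: percent change of mean interburst interval versus each well's own pre-dose baseline; curves fitted for decrease in interburst interval relative to DMSO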
# Summary of the method: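 Rat primary cortical neurons on 48-well MEAs at DIV 13 or 15 were exposed acutely to 0.03-40 uM. Spikes detected at 8x rms noise, 37 C. Mean interburst interval from 40 min recordings expressed as percent change from 40 min pre-treatment baseline.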
# [15] = CCTE_Shafer_MEA_acute_burst_percentage_mean: CCTE's Neural Acute Assay for Percentage of Spikes in a Burst, Shafer Lab (AID 2284017);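 for AC50: curve fitted for loss of signal so potency reflects decreased burst percentage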
# Summary of the method: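 Primary rat cortical neurons on 48-well MEA plates, treated on DIV 13 or 15 at 0.03-40 uM. Spikes detected at 8x rms noise at 37C; percent change from 40-min baseline to 40-min post-dose recording, fitted versus DMSO.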
# [16] = CCTE_Shafer_MEA_acute_burst_percentage_std: CCTE's Neural Acute Assay for Standard Deviation of Burst Percentage, Shafer Lab (AID 2284018);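 note: fitted in the negative direction so actives lower burst percentage SD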
# Summary of the method: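 Value is percent change from baseline in the across-electrode SD of spikes-in-bursts percentage, wells with >/= 10 active electrodes. Acute 40-min exposure to 0.03-40 uM on DIV 13 or 15 rat cortical cultures, recorded at 37 C after 40-min baseline.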
# [17] = CCTE_Shafer_MEA_acute_per_network_burst_spike_number_mean: CCTE's Neural Acute Assay for Average Number of Spikes in a Network Burst, Shafer Lab (AID 2284019)
# Summary of the method: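 Read-out is mean spike count per network burst, taken as percent change between a 40-min pre-exposure and a 40-min post-exposure recording per well. Rat primary cortical neurons on MEAs at 37 C, DIV 13 or 15; compounds at 0.03-40 uM.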
# [18] = target: Nucleoli Translocation, AR (gene 367) (UniProt P10275); assay: UPITT_HCI_U2OS_AR_TIF2_Nucleoli_Antagonist: University of Pittsburgh U2OS Androgen Receptor-Transcriptional Intermediary Factor 2 (AR-TIF2) Antagonism High Content Imaging Assay for Nucleoli Translocation (AID 2283997; active = hit-call score of the fitted dose curve at least 0.9, where 1 is the maximum)
# Summary of the method: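 Measured quantity was AR-RFP fluorescence localized to nucleoli in engineered U2OS cells also bearing TIF2-GFP, acquired on automated high-content imagers. Primary testing used 20 uM compound; actives were confirmed in triplicate wells.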
# [19] = target: Ratio of Nucleoli Translocation and Cytoplasm, AR (gene 367) (UniProt P10275); assay: UPITT_HCI_U2OS_AR_TIF2_Nucleoli_Cytoplasm_Ratio_Antagonist: University of Pittsburgh U2OS Androgen Receptor-Transcriptional Intermediary Factor 2 (AR-TIF2) Antagonism High Content Imaging Assay for Ratio of Nucleoli Translocation and Cytoplasm (AID 2283999; active = hit-call score of the fitted dose curve at least 0.9, where 1 is the maximum;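 note: antagonists lower the DHT-driven ratio of nucleolar to cytoplasmic red signal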)
# Summary of the method: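 Human osteosarcoma U2OS line, AR fused to RFP, coactivator TIF2 fused to GFP. Cpds 20 uM final, 0.2% DMSO (screen); 0.195–50 uM final, 0.5% DMSO (CRC). Endpoint: nucleoli/cytoplasm red signal ratio, DHT as baseline, loss-of-signal antagonist mode.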
smiles,measurement,setting,value
C=C1CC[C@H](O)C/C1=C/C=C1\CCC[C@]2(C)[C@@H]([C@H](C)/C=C/[C@H](C)C(C)C)CC[C@@H]12,AC50,DIO1 (gene 1733),19.8 µM (active)
same,outcome,[1],inactive
same,outcome,[2],inactive
same,outcome,[3],inactive
CCCCCCCCCCCCCC(=O)OCC(O)CO (stereo not given),outcome,[4],inactive
same,outcome,[5],inactive
Cc1cc(C)nc(NS(=O)(=O)c2ccc(N)cc2)n1,outcome,[6],inactive
same,outcome,[7],inactive
same,outcome,[1],inactive
same,outcome,[2],inactive
Oc1c(Cl)cc(Cl)c(Cl)c1Cc1c(O)c(Cl)cc(Cl)c1Cl,outcome,[8],inactive
same,AC50,[9],33.3 µM (active)
same,AC50,[10],0.266 µM (active)
same,AC50,[11],0.266 µM (active)
same,outcome,[1],inactive
same,outcome,[2],inactive
same,outcome,[12],inactive
same,outcome,[13],inactive
same,AC50,[14],0.122 µM (active)
same,AC50,[15],0.163 µM (active)
same,outcome,[16],inactive
same,outcome,[17],inactive
Cc1ccc(S(=O)(=O)Oc2ccc(N=Nc3ccc(-c4ccc(N=Nc5c(O)ccc6cc(S(=O)(=O)O)cc(S(=O)(=O)O)c56)c(C)c4)cc3C)cc2)cc1,outcome,[18],inactive
same,outcome,[4],inactive
same,outcome,[19],inactive
same,outcome,[5],inactive
Nc1ccc(N)c2c1C(=O)c1ccccc1C2=O,outcome,[18],inactive
same,outcome,[4],inactive
same,outcome,[19],inactive
same,outcome,[5],inactive
C=CC(C)(O)CCC=C(C)C (stereo not given),outcome,[10],inactive
same,outcome,[11],inactive
same,outcome,[1],inactive
same,outcome,[2],inactive
same,outcome,[12],inactive
same,outcome,[13],inactive
same,AC50,[14],15 µM (active)
same,outcome,[15],inactive
same,outcome,[16],inactive
same,outcome,[17],inactive
CC(=O)C1(C)CC2=C(CCCC2(C)C)CC1C (stereo not given),outcome,[18],inactive
same,outcome,[4],inactive
same,outcome,[19],inactive
same,outcome,[5],inactive
same,outcome,[1],inactive
same,outcome,[2],inactive
same,outcome,[3],inactive
O=C(Nc1ccc2c(O)c(N=Nc3ccc(N=Nc4ccc(S(=O)(=O)O)cc4)cc3)c(S(=O)(=O)O)cc2c1)c1ccccc1,outcome,[10],inactive
same,outcome,[11],inactive
same,outcome,[12],inactive
same,outcome,[13],inactive
same,AC50,[14],15 µM (active)
same,AC50,[15],15 µM (active)
same,outcome,[16],inactive
same,outcome,[17],inactive
